The structures appear in SMILES notation. Where “and” joins values, the source holds several entries; their conditions need not be identical. Equal entries are not always repeated. Records with an inconclusive call do not appear. Calls of active or inactive are those of the source. Calls come from the whole dose curve; as a rule, active = well fitted curve in the direction sought with a large enough effect; inconclusive = small, poorly fitted or top-dose-only effect, or another doubt; inactive = no such curve, though single readings can be large or run the other way.

The record followed here is PubChem BioAssay AID2590 (National Center for Advancing Translational Sciences (NCATS), 2010).
Potency is the fitted concentration of half-maximal effect.

Sequence of Lysosomal acid glucosylceramidase (Homo sapiens) (P04062 whole entry N409S): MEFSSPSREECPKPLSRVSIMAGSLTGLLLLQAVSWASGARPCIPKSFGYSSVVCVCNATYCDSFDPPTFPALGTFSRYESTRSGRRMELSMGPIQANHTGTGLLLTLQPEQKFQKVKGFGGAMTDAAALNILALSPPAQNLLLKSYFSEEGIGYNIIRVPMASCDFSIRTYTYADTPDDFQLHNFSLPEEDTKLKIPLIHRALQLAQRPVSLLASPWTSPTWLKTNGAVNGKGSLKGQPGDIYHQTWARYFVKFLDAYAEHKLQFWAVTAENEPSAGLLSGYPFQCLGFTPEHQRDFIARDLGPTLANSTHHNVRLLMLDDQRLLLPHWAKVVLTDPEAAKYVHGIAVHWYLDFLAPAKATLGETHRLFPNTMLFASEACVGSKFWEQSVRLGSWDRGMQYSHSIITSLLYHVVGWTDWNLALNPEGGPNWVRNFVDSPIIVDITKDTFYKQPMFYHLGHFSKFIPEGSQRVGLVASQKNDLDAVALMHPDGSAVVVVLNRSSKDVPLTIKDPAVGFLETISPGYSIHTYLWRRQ

This assay has as its target Lysosomal acid glucosylceramidase (Homo sapiens) (UniProt P04062). Description: qHTS Assay for Inhibitors and Activators of N370S glucocerebrosidase as a Potential Chaperone Treatment of Gaucher Disease: Primary Screen Confirmation.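 For activity change, negative = inhibition: 0% = enzyme with DMSO and -100% = no enzyme basal signal.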 As to conditions: N370S glucocerebrosidase enzyme activity, fluorogenic substrate; series mostly up to 54 µM; activity change, negative = inhibition: at the top concentration. The text has this:
NIH Chemical Genomics Center [NCGC]
NIH Molecular Libraries Probe Production Centers Network [MLPCN]
Assay Submitter (PI): Wei Zheng
Glucocerebrosidase (GC) catalyzes the hydrolysis of beta-glucocerebroside to glucose and ceramide in lysosomes. Mutations in the glucocerebrosidase gene result in Gaucher disease, an autosomal recessive lysosomal storage disorder. Many of the mutations encountered in patients with Gaucher disease are missense alterations that may cause misfolding, decreased stability and/or mistrafficking of this lysosomal protein. […] These inhibitors include iminosugar analogs and three non-iminosugar inhibitors identified from a previous HTS of 62,000 compounds with the wild type recombinant enzyme. However, the enhancement of enzyme activity by the chaperone action of an enzyme inhibitor must be balanced against the direct inhibition of the enzyme. An enzyme activator could also function as a chaperone by binding to the enzyme and helping to correct its misfolding and mistrafficking. While activators for GC have not yet been identified, they may have better therapeutic potential than inhibitors. Therefore the discovery and development of chemical activators may provide a new strategy for the chaperone therapy.
We have optimized a new assay using N370S mutant GC derived from the spleen of a Gaucher patient. […] In addition, the MLPCN compound library has expanded, which increases the chance of finding new and better probes.
NCGC Assay Protocol Summary:
This is a fluorogenic enzyme assay with 4-methylumbelliferyl-beta-D-glucopyranoside as the substrate and N370S glucocerebrosidase from human spleen homogenate as the enzyme preparation. Upon the hydrolysis of this fluorogenic substrate, the resulting product, […] which can be detected by a standard fluorescence plate reader. Data were normalized to the controls for basal activity (without enzyme) and 100% activity (with enzyme). The AC50 values were determined from concentration-response data modeled with the standard Hill equation.
Assay buffer: 50 mM citric acid (titrated with potassium phosphate to pH 5.0), 100 mM potassium chloride, 10 mM sodium chloride, 1 mM magnesium chloride, 0.01% Tween-20.
1536-well assay protocol:
(1) Add 2 ul/well of spleen homogenate (27 ug final)
(2) Add 23 nL compounds in DMSO solution. The final titration was 0.5 nM to 58 uM.
(3) Add 2 ul of substrate (1 mM final)
(4) Incubate at 37C for 40 min.
(5) Add 2 ul stop solution (1M NaOH and 1M Glycine mixture, pH 10)
(6) Detect the assay plate in a ViewLux plate reader (PerkinElmer) with Ex=365 nm and Em=440nm.
Keywords: Glucocerebrosidase, beta-glucosidase, Gaucher Disease, pharmacological chaperone, chaperone therapy, high throughput screening, glucocerebrosidase inhibitor, MLSMR, MLSCN, NIH Roadmap, qHTS and NCGC
On the technique in general: In qHTS, concentration-response curves come from the screen itself.
In the case of `CCOc1ccc(N(CC(=O)NC2CCCCCC2)S(=O)(=O)c2c(C)[nH]c(=O)[nH]c2=O)cc1`, the Potency is 7.94 µM (active). Consider `Cc1ccccc1NC(=O)Nc1ccccn1`, for which the “activity change, negative = inhibition” value was 2.43% (inactive). With `O=S(=O)(c1ccsc1)N1CCN(c2nc(-c3cccs3)nc3ccccc23)CC1`, the Potency was 1.03 µM (active). On to `O=S(=O)(c1ccc2c(c1)OCCO2)N1CCN(c2nc(-c3cccs3)nc3ccccc23)CC1`, for which the Potency was 410 nM (active) and 450 nM (active). In the case of `O=S(=O)(c1cc(Cl)cc(Cl)c1)N1CCN(c2nc(-c3cccs3)nc3ccccc23)CC1`, the Potency is 2.53 µM (active). As for `CC(C)(C)c1cccc(S(=O)(=O)N2CCN(c3nc(-c4cccs4)nc4ccccc34)CC2)c1`, the Potency was 1.63 µM (active). Take `CC(=O)N1CCN(C(=O)c2cc(-c3ccc(Cl)s3)nc3ccccc23)CC1`: the “activity change, negative = inhibition” value was -3.72% (inactive). On to `Cc1ccc(-c2nc(Nc3ccc(O)cc3)c3ccccc3n2)cc1`, for which the Potency is 12.7 µM (active). On to `Cc1cccc(NC(=S)Nc2cccc(C)n2)n1`, for which the “activity change, negative = inhibition” value was 11.5% (inactive).

For the compound `COCCNC(=O)/C(C#N)=C/c1c(N2CCN(C)CC2)nc2c(C)cccn2c1=O`, the “activity change, negative = inhibition” value was 0.625% (inactive). Consider `CCN(Cc1ccccc1)c1ccc(Br)cn1`, for which the “activity change, negative = inhibition” value was -10.6% (inactive). Consider `S=C(NCCCc1cnc[nH]1)NCCCN(Cc1ccc(Cl)c(Cl)c1)c1ccc(Br)cn1`, for which the Potency is 650 nM (active) and 579 nM (active).

As for `Cc1cccc(NC(=O)Nc2cccc(C#N)c2)n1`, the “activity change, negative = inhibition” value is -2.1% (inactive). Take `Cc1ccc(S(=O)(=O)N2CCN(c3nc(-c4ncco4)nc4ccccc34)CC2)cc1`: the Potency is 9.02 µM (active). Consider `O=S(=O)(c1ccccc1Br)N1CCN(c2nc(-c3cccs3)nc3ccccc23)CC1`, for which the Potency is 1.3 µM (active). The same measure, in the same setting: then `O=C(/C=C/c1ccc(O)cc1)c1ccc(O)cc1O`, with 11.2 µM (active); and `S=C(NCCCc1cnc[nH]1)NCCCN(Cc1ccc(Cl)cc1)c1ccc(Br)cn1`, with 1.16 µM (active); and `CC(C)S(=O)(=O)N1CCN(c2nc(-c3cccs3)nc3ccccc23)CC1`, with 5.07 µM (active). The same measure, in the same setting: to `CC(=O)c1ccccc1S(=O)(=O)N1CCN(c2nc(-c3cccs3)nc3ccccc23)CC1` belongs 3.26 µM (active). Consider `NCCCN(Cc1ccc(Cl)c(Cl)c1)c1ccccn1`, for which the “activity change, negative = inhibition” value was -26.1% (inactive). As to `CCOC(=O)c1ccc(S(=O)(=O)N2CCN(c3nc(-c4ccccc4)nc4ccccc34)CC2)cc1`, the Potency was 5.17 µM (active). On the same count and under the same terms, then `S=C(NCCCc1cnc[nH]1)NCCN(Cc1ccc(Cl)c(Cl)c1)c1ccc(Br)cn1`, with 2.06 µM (active).

For `CCN(CC)c1ccc(Br)cn1`, the Potency is 9.18 µM (active). Consider `O=S(=O)(c1ccc(F)cc1)N1CCN(c2nc(-c3cccc(Br)c3)nc3ccccc23)CC1`, for which the “activity change, negative = inhibition” value was -9.98% (inactive).

As to `O=S(=O)(c1cnc2ccccc2c1)N1CCN(c2nc(-c3cccs3)nc3ccccc23)CC1`, the Potency was 0.897 µM (active). On the same count and under the same terms, then `Cc1cc(C)cc(N(CC(=O)Nc2ccc(C)cc2Cl)S(=O)(=O)c2c(C)[nH]c(=O)[nH]c2=O)c1`, with 1.63 µM (active); and `CN(CCN(C)c1nc(-c2cccs2)nc2ccccc12)C(=O)OC(C)(C)C`, with 5.8 µM (active). Regarding `S=C(NCCCc1cnc[nH]1)NCCCN(CCc1ccccc1)c1ccc(Br)cn1`, the Potency was 2.25 µM (active). On to `COc1ccccc1NC(=O)COc1ccccc1C(=O)Nc1ccccc1`, for which the “activity change, negative = inhibition” value was 10.7% (inactive).

On to `Cc1ccc(S(=O)(=O)C2CCN(c3nc(-c4cccs4)nc4ccccc34)CC2)cc1`, for which the Potency was 8.19 µM (active).

With `O=S(=O)(c1ccc(F)cc1)N1CCN(c2nc(-c3cccs3)nc3cc(Cl)ccc23)CC1`, the “activity change, negative = inhibition” value is -13.8% (inactive). In the case of `O=S(=O)(c1ccc(OC(F)(F)F)cc1)N1CCN(c2nc(-c3cccs3)nc3ccccc23)CC1`, the Potency was 2.91 µM (active). With `Clc1ccc(CN(CCCNc2ncnc(NCCCc3cnc[nH]3)n2)c2ccc(Br)cn2)cc1Cl`, the Potency was 5.66 µM (active).

Regarding `Cc1cc(Cl)nc(NC(=O)Nc2cccc(Cl)c2)n1`, the “activity change, negative = inhibition” value was 20.8% (inactive).

As for `CCOc1ccc(N(CC(=O)Nc2ccc(C)cc2)S(=O)(=O)c2c(C)[nH]c(=O)[nH]c2=O)cc1`, the Potency is 11.2 µM (active). Regarding `COc1ccc(NC(=O)Nc2cccc(C)n2)c(OC)c1`, the “activity change, negative = inhibition” value was 18.6% (inactive). Same read-out and setting: then `O=S(=O)(c1ccc(F)cc1)N1CCN(c2nc(-c3ccc(F)cc3)nc3cc(Cl)ccc23)CC1`, with -2.14% (inactive). `Cc1ccc(S(=O)(=O)N(C)CCN(C)c2nc(-c3cccs3)nc3ccccc23)cc1`: the Potency is 2.25 µM (active). The same measure, in the same setting: then `Cc1cc(C)cc(S(=O)(=O)N2CCN(c3nc(-c4cccs4)nc4ccccc34)CC2)c1`, with 1.03 µM (active); and `O=S(=O)(c1ccc(Br)cc1)N1CCN(c2nc(-c3cccs3)nc3ccccc23)CC1`, with 1.3 µM (active).
